Results published in paper PMC5540273 (PLoS ONE, 2017).

What was measured:
Settings in all cases: concentration: 1 μM, replicates: in singlicate; n = 1
LRRK2 = system: LRRK2
LTK = system: LTK
LYN = system: LYN
LZK = system: T1, LZK
T1 construct: gene MAP3K13

MAK = system: MAK
MAP3K15 = system: MAP3K15
MAP3K1 = system: MAP3K1
MAP3K2 = system: MAP3K2
MAP3K3 = system: MAP3K3
MAP3K4 = system: MAP3K4
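Further: KINOMEscan kinase panel screen.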

Row | Compound | %Inh (LRRK2) [%] | %Inh (LTK) [%] | %Inh (LYN) [%] | %Inh (LZK) [%] | %Inh (MAK) [%] | %Inh (MAP3K15) [%] | %Inh (MAP3K1) [%] | %Inh (MAP3K2) [%] | %Inh (MAP3K3) [%] | %Inh (MAP3K4) [%]
1 | Nc1ncnc2occ(-c3ccc4c(c3)CCN4C(=O)Cc3cc(F)ccc3F)c12 [GSK2645446] | 0 | 0 | 0 | 0 | 0 | 0 | 0 | 6 | 0 | 50
2 | Cn1cnc2c(N)ncnc21 [SKF-97623] | 0 | 0 | 0 | 2 | 0 | 0 | 0 | 0 | 0 | 0
3 | Cc1cnc(N)c(/C=C/c2cncc(C(=O)NCCc3ccc(Cl)cc3Cl)c2)c1.Cl [GSK190937] | 0 | 0 | 20 | 0 | 9 | 0 | 7 | 0 | 0 | 0
4 | COc1ccc(Nc2nccc(N3CCC(NC(=O)C(C)c4ccc(Cl)cc4)C3)n2)cc1 (stereo not drawn) [GSK1379735] | 51 | 61 | 0 | 0 | 9 | 11 | 5 | 0 | 0 | 16
5 | COC(=O)c1cccc(NC(=O)NC2CCN(c3ccnc(Nc4ccc(F)cc4)n3)C2)c1 (stereo not drawn) [GSK1379725] | 5 | 17 | 0 | 6 | 16 | 0 | 8 | 11 | 0 | 24
6 | COc1ccc(-c2coc3ccc(-c4nnc(C)o4)cc23)cc1 | 0 | 0 | 10 | 0 | 0 | 0 | 0 | 0 | 0 | 8
7 | CCn1c(-c2c(N)noc2C)nc2cnccc21 [SB-737856] | 0 | 10 | 0 | 0 | 0 | 0 | 0 | 17 | 0 | 19
8 | Cc1cccc2c(-c3ccncn3)c(-c3ccc(F)cc3)nn12 [GW515532] | 53 | 0 | 0 | 0 | 57 | 0 | 0 | 0 | 0 | 0
9 | COc1ccc(Nc2nccc(-c3ccc(NC(=O)c4cc5cc(F)ccc5[nH]4)cc3)n2)cc1 [GSK1229496] | 0 | 0 | 0 | 21 | 22 | 0 | 0 | 5 | 0 | 0
10 | O=C1NC(=O)C(c2ccc(Cl)cc2)=C1Nc1cccc(Cl)c1 [SB-317651] | 0 | 0 | 22 | 6 | 16 | 0 | 0 | 0 | 0 | 1
11 | COc1ccc(CSc2nnc(-c3ccc4c(c3)CCO4)o2)cc1 | 0 | 0 | 0 | 3 | 0 | 0 | 0 | 0 | 0 | 8
12 | CCn1c(-c2ccccc2)nc2cnccc21 [SB-733416] | 51 | 0 | 0 | 0 | 11 | 22 | 14 | 2 | 0 | 0
13 | COc1ccc2cc(-c3nc(-c4ccccc4C(C)C)[nH]c3-c3ccncc3)ccc2c1 [SB-660566] | 13 | 3 | 20 | 0 | 0 | 17 | 20 | 28 | 0 | 16
14 | Cc1ccc(NC(=O)Nc2ccc(Cl)cc2)cc1-c1ccc(C(=O)Nc2ccncc2)cc1 [GSK1398472] | 0 | 2 | 30 | 3 | 18 | 0 | 3 | 16 | 0 | 6
15 | Fc1ccc(-c2nc3n(c2-c2ccncc2)CCS3)cc1 [GI98581] | 14 | 22 | 0 | 3 | 63 | 0 | 13 | 6 | 0 | 10
16 | CN1c2ccc(-c3ccc(C(N)=O)cc3)cc2-c2[nH]ncc2S1(=O)=O | 0 | 0 | 0 | 0 | 0 | 0 | 0 | 21 | 12 | 0
17 | O=C(Nc1n[nH]c2nc(-c3cccs3)c(Br)cc12)C1CC1 [SB-735297] | 0 | 0 | 15 | 0 | 34 | 41 | 12 | 7 | 36 | 19
18 | O=c1cc(N2CCOCC2)nc2n(Cc3cccc(Cl)c3Cl)c3ccccc3n12 [GSK2299009] | 0 | 39 | 0 | 0 | 15 | 3 | 7 | 21 | 0 | 0
